Bioassay records deposited in PubChem by National Center for Advancing Translational Sciences (NCATS).
HEK293 tox = cytotoxicity in counter-screen for GLP-1R inverse agonists. HEK293 cAMP-luciferase reporter cells, luminescence, 24 h. AID 624418. 410,000 compounds, 0.13% hits. Potency, µM (highest dose often 38.3 µM), for the others: top-dose activity change, negative = inhibition, actives largely listed as inhibitors;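 note: loss of luciferase light is scored as toxicity; potency is the fitted concentration of half-maximal effect; % is set by controls: 0 for no effect and ±100 for the full control effect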
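Seeding density was 200 cells/uL; after overnight-length (12 h) culture, 23 nL compounds went on for 24 h at 37 °C. Readout used a luciferase detection reagent, luminescence taken after 12 min at room temperature.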
GLP-1R agonist = GLP-1 receptor (human) agonism; P43220; HEK293 GLP-1R CRE-luciferase, luminescence, 4-6 h; cells express a hypersensitive GLP-1R form; Potency, µM (highest dose often 45.6 µM), for inactives: top-dose activation, usual class: activators; 380,000 compounds, 0.007% hits; AID 624172; note: potency is the fitted concentration of half-maximal effect; % of control where 0% means no effect
Target sequence (P43220 whole entry, looked up): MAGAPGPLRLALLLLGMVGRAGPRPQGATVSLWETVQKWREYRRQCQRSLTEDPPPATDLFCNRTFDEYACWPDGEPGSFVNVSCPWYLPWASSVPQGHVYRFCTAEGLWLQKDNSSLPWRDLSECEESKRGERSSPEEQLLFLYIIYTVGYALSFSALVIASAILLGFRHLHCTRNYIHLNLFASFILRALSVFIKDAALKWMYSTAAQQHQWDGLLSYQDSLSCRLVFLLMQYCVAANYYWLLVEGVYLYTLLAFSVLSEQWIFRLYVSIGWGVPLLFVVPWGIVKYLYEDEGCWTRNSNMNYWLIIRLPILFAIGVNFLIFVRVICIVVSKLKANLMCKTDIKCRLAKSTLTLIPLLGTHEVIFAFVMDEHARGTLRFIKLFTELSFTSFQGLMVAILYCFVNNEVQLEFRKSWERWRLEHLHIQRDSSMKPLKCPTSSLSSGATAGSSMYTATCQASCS
CCT modulator = cytosolic chaperonin activity modulation; 360,000 compounds, 0.3% hits; activity change, % (no concentration beside the values), hits read low; purified chaperonin ATPase assay, HTRF ADP detection, 30 min; in the data active = activity change below about -30%; note: % is set by controls: 0 for no effect and ±100 for the full control effect
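First, chaperonin was dispensed at 40 nM or 20 nM final depending on batch activity. Next, compounds were pinned at 76 uM and ATP added at 10 uM. After 30 min at 37 °C, ADP detection reagents ran 30 min at ambient temperature.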
MmCpn inh = M. maripaludis TRiC chaperonin inhibition; purified Mm-Cpn ATPase, ADP Transcreener TR-FRET; Potency, µM (series often up to 76.9 µM), inactives show at the highest dose activity, negative = inhibition, actives largely listed as inhibitors; 330,000 compounds, 0.031% hits; note: potency is the fitted concentration of half-maximal effect; % is set by controls: 0 for no effect and ±100 for the full control effect; nearly all actives have a fitted effect of over 80% in size
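Quantitative HTS used 25 nM Mm-CPN and 10 uM ATP in magnesium/KCl Tris buffer, pH 7.4, with 1 mM DTT. Hydrolysis ran 30 min at 37°C; ADP was read by HTRF.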
uPA surface inh = blocks generation of uPA at the cell surface | Potency, µM (top dose mostly 38.3 µM), without a hit: at the top dose activity change, negative = inhibition, most hits filed as inhibitors | 330,000 compounds, 0.31% hits | cell surface uPA generation assay, qHTS; active = well fitted inhibition curve with a large enough effect; inconclusive = small, poorly fitted or top-dose-only effect; inactive = no such curve, though single readings can be large or run the other way; tested in mouse RAW 264.7 cells; note: potency is the fitted concentration of half-maximal effect; % is set by controls: 0 for no effect and ±100 for the full control effect; nearly all actives have a fitted effect of over 55% in size
GLP1R inv ag = inverse agonists of human GLP-1 receptor; P43220; HEK293 GLP-1R CRE-luciferase, luminescence, 24 h; GLP-1R form is constitutively active; Potency, µM (titrated, usually from 38.3 µM), for the others: at the highest dose activity change, negative = inhibition, actives largely listed as inhibitors; 410,000 compounds, 1.6% hits; AID 624417; note: potency is the fitted concentration of half-maximal effect; % is set by controls: 0 for no effect and ±100 for the full control effect; nearly all actives have a fitted effect of over 55% in size
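Luminescence readout: a drop in cAMP-driven luciferase signal flags inverse agonism at a constitutively active GLP-1R stably expressed in HEK293. Compound exposure lasted 24 hr at 37 deg C, 5% CO2.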
* = called active by the depositor; ? = inconclusive; . = no result shown. Compounds with a hit are over-represented: about 2.2% of the library has one in this group of screens. Unless noted, calls come from the whole dose curve; as a rule, active = well fitted curve in the direction sought with a large enough effect; inconclusive = small, poorly fitted or top-dose-only effect, or another doubt; inactive = no such curve, though single readings can be large; an effect the other way counts as inactive or inconclusive.

SMILES | HEK293 tox | GLP-1R agonist | CCT modulator | MmCpn inh | uPA surface inh | GLP1R inv ag
Oc1c(Cl)cc(CN2CCOCC2)c2cccnc12 | ? | -3% | 1 | -2% | ? | ?
Cc1cccc(C)c1OCC(=O)Nc1oc(-c2ccccc2)c(-c2ccccc2)c1C#N | ? | -17% | -2 | . | -3% | 10µM*
CC(=O)Nc1cc(-c2ccccc2F)cn2c(-c3ccccc3)cnc12 | -11% | ? | -36* | . | . | ?
CC(=O)C1=C(O)C(=O)N(c2cc(C(C)(C)C)on2)C1c1ccc(C(C)C)cc1 (centres undefined) | -19% | -8% | -2 | -1% | 0% | -9%
COc1ccc(OC)c(CNC(=O)Nc2cn(CC(C)C)c(=O)c3ccccc23)c1 | 3% | 19% | . | . | . | 11%
COc1ccc(-c2csc(NC(=O)C3CCN(c4ncnc5sc(C)c(C)c45)CC3)n2)cc1OC | ? | 10% | 2 | -8% | -11% | 7.1µM*
O=C(COc1ccccc1[N+](=O)[O-])Nc1cccc(Cl)c1N1CCOCC1 | -5% | 11% | -3 | 1% | 10µM* | ?
CC(C)c1ccc2c(c1)CCC1C(C)(CN)CCCC21C (centres undefined) | ? | 1% | 2 | 3% | 3% | 5.6µM*
O=C(COC(=O)/C=C/c1ccc(OC(F)F)cc1)NC1CCCC1 | 8% | 0% | -117* | -1% | 0% | 9%
O=C(N/N=C/c1ccccc1O)c1ccncc1 | -13% | 4% | 0 | -2% | 7.1µM* | ?
CCN1CCN(c2cc(C(C)C)nc3c(-c4ccccc4)c(C)nn23)CC1 | ? | 20% | -3 | 2% | 1% | 4µM*
CCCNC(=O)c1cccc(Cn2nc(C)c(Br)c2C)c1 | -13% | 0% | 0 | 0% | 1% | ?
CCn1c(SCC(=O)N2CCN(c3ccccc3)CC2)nnc1-c1c[nH]c2ccccc12 | 2% | -1% | -1 | 0% | 7.9µM* | 4µM*
COc1ccc(-c2cccc([C@H]3[C@@H]4C=CC[C@@H](C)[C@@H]4C(=O)N3Cc3ccccc3)c2)cc1 | -8% | -1% | -1 | 1% | -7% | ?
COc1ccccc1NC(=O)c1cc2cc3ccc(OC)c(Cl)c3nc2s1 | 0% | . | . | . | . | 6%
CCc1nnc2c(Nc3cc(OC)c(Cl)cc3OC)nc3ccccc3n12 | 21% | . | . | . | . | 9%
O=C(c1cccs1)N1N=C(c2ccccc2)CC1c1ccccc1O (centres undefined) | -14% | 19% | -9 | -3% | 5% | 8.9µM*
Cc1ccc([C@@H]2CC=C(C(=O)O)[C@H](c3ccc(Cl)cc3)N2S(=O)(=O)c2ccccc2C)cc1 | -18% | -3% | 0 | 2% | 7% | 8.9µM*
COCCNC(=O)Cc1c(C)c2c(cc(C)c3c(C)coc32)oc1=O | -15% | -6% | 0 | 0% | 8% | 11%
CC1CCN(S(=O)(=O)c2ccc3c(c2)CCC(=O)N3CC(=O)Nc2cccc(C#N)c2)CC1 | -6% | . | . | -2% | . | 3%
Cc1ccc(S(=O)(=O)N2CCN(Cc3noc(CCC(=O)N4CCCCC4)n3)CC2)c(C)c1 | 4% | . | . | . | . | -5%
O=C(CSc1nc2ccccc2s1)N1c2ccccc2Sc2ccccc21 | 13% | 0% | -1 | -2% | 3% | 5.6µM*
Cc1nn(-c2c(Cl)cc(Cl)cc2Cl)c(=O)c2ccccc12 | 7% | -2% | 0 | 2% | 3% | 8.9µM*
CCOc1ccc(C(=O)OC2CCN(C)CC2)cc1 | 3% | 1% | 1 | 2% | 4% | 4µM*
CN(CC1CCOCC1)C(=O)CC1C(=O)NCCN1Cc1ccc(Cl)c(F)c1 (centres undefined) | 1% | 4% | -42* | 3% | -2% | 9%
SMILES | HEK293 tox | GLP-1R agonist | CCT modulator | MmCpn inh | uPA surface inh | GLP1R inv ag
CCN(CC)CCCNC(=O)c1oc2ccc(S(=O)(=O)N3CC(C)CC(C)C3)cc2c1C (centres undefined) | ? | 12% | 0 | 1% | -9% | 1.4µM*
CCn1cc(S(=O)(=O)c2ccccc2)c(=O)c2cc(F)c(N3CCCCCC3)cc21 | -1% | . | . | . | . | 1%
COc1cc(C(=O)Nc2ccc(-c3cc(C(F)(F)F)nn3-c3ccccc3)cc2)cc(OC)c1OC | -6% | . | . | . | . | 7.9µM*
CC(C)c1ccc(NC(=O)C(c2ccccc2)N(C)C(=O)CCc2c[nH]c3ccccc23)cc1 (centres undefined) | -2% | -1% | -1 | . | 10% | 10µM*
COCCN1C(=O)C(CC(=O)Nc2ccc(C(=O)O)cc2)SC1=Nc1ccccc1 (centres undefined) | 1% | -5% | -2 | 3% | 2% | -4%
COCCCn1c(=O)cc(C)[nH]c1=S | -14% | 6% | -39* | 1% | 5% | 15%
CCOCN(C(=O)Cn1c(CC(C)C)nc2ccccc21)c1c(C)cccc1CC | -13% | -4% | . | . | . | 11µM*
O=C(O)c1ccc(S(=O)(=O)NN=Cc2c[nH]c3ccccc23)cc1 | -1% | -6% | 0 | . | . | 1%
Cc1cc2c(cc1C)CSC(c1ccccc1OC(=O)C(C)C)SC2 | -15% | 1% | 0 | 0% | -3% | 10µM*
COc1ccc(C(=O)NOCc2ccccc2)cc1 | 2% | -7% | -2 | 1% | ? | 3.2µM*
CN(C)c1ccc(N=Nc2nccs2)cc1 | 11µM* | -2% | -3 | . | . | ?
CC(C)C(c1nnnn1CC1CCCO1)N1CCN(Cc2ccc3c(c2)OCO3)CC1 (centres undefined) | -2% | -7% | 0 | 0% | 9% | 7%
CCOc1c(Cl)cc(Cl)cc1CNCCSc1nnnn1C | 0% | 2% | . | . | . | -4%
Cc1ccccc1OCc1ccc(-c2nc(C#N)c(NCCCN(C)C)o2)o1 | -5% | . | . | . | . | -23%
O=C1[C@@H]2C[C@@H]3C[C@H]1C[C@@](O)(C3)C2 | . | -4% | . | . | . | .
CCOC(=O)c1sc(NC(=O)Nc2ccccc2Cl)cc1C | ? | -15% | -1 | -17% | ? | 7.9µM*
